Screening data from PubChem.
In the library only some 12% were active in any assay of this set; here they are far more common.
TDP1 block – inhibitors of human tyrosyl-DNA phosphodiesterase TDP1 | recombinant TDP1, AlphaScreen DNA substrate cleavage | Q9NUW8 | Potency, µM (doses to about 130 µM), without a hit: top-dose activity change, negative = inhibition, usual class: inhibitors | 350,000 tested, 0.28% active; also: % is scaled to controls: 0 for no effect and ±100 for the full control effect; nearly all actives have a fitted effect of over 40% in size
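AlphaScreen read-out: signal falls as enzyme removes the 3' tyrosine-FITC from a 5'-biotinylated DNA oligo (15 nM, 5 min, RT). Enzyme was E. coli-made recombinant Tdp1 at 1 nM, exposed to compound for 15 min beforehand; beads 10 ug/ml, 10 min.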
HP1b binding inh – inhibitors of HP1-beta chromodomain binding to methylated histone tails. AID 540317. P83916. 390,000 tested, 0.56% active. Potency, µM (doses to about 114 µM), for the others: at the top dose activity change, negative = inhibition, most hits filed as inhibitors. AlphaScreen HP1-beta / biotin-H3K9me3 peptide binding; also: nearly all actives have a fitted effect of over 70% in size
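HP1-beta protein (50 nM final) preincubated 30 min at room temperature with biotinylated H3(1-18)K9me3 peptide (50 nM) in PBS pH 7.4, 0.01% Tween-20, then compound added for 30 min. AlphaScreen streptavidin donor/nickel chelate acceptor beads (10 ug/mL final), 30 min dark, luminescence read.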
G9a inh – inhibitors of human histone lysine methyltransferase G9a; G9a H3K9 monomethylation, AlphaScreen, 2 h; Potency, µM (series often up to 102 µM), for the others: top-dose activity, negative = inhibition, actives largely listed as inhibitors; 350,000 tested, 8.8% active; also: % is scaled to controls: 0 for no effect and ±100 for the full control effect; nearly all actives have a fitted effect of over 75% in size
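G9a (20 nM) preincubated 15 min RT with compounds, then 500 nM biotinylated H3K9 peptide and 20 uM SAM added; 2 h RT reaction. Monomethyl-H3K9 product detected by AlphaScreen with anti-H3K9me1 antibody, streptavidin donor and anti-rabbit IgG acceptor beads.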
Sfp PPTase inh – blocks B. subtilis Sfp PPTase activity; Q9F4F7; Biochemical Sfp PPTase activity, qHTS; Potency, µM, for the others: largest response in the series, negative = inhibition, usual class: inhibitors; 310,000 tested, 3.5% active; AID 1490;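 also: the enzyme is Sfp with the accession as filed and its product quenches rhodamine fluorescence; 0% = enzyme reaction without inhibitor and -100% = no enzyme wells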
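Fluorescence-quenching assay: 15 nM Sfp-PPTase preincubated 15 min at room temperature with compound, then 5 uM rhodamine-CoA and 12.5 uM BHQ-2-labelled YbbR peptide added. Fluorescence (ex 525/em 598 nm) read at start and after 30 min; difference gives rate.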
BAZ2B inh – inhibitors of human BAZ2B bromodomain | Potency, µM (top dose mostly 114 µM), inactives show at the highest dose activity change, negative = inhibition, hits mostly inhibitors | 360,000 tested, 4.4% active | Q9UIF8 | AlphaScreen BAZ2B-H3K14Ac peptide displacement; also: % is scaled to controls: 0 for no effect and ±100 for the full control effect; nearly all actives have a fitted effect of over 60% in size
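Compounds, titrated to a top concentration of 110 uM, were incubated 30 min at room temperature with preformed BAZ2B/acetyl-K14 H3 peptide complex (50 nM each). Proximity signal was measured by AlphaScreen after 20 min with beads.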
JMJD2A Tudor inh – JMJD2A Tudor domain (human) inhibition; AlphaScreen JMJD2A-Tudor / H3K4me3 peptide binding; Potency, µM (titrated, usually from 114 µM), for the others: at the top dose activity change, negative = inhibition, hits mostly inhibitors; O75164; 390,000 tested, 4.4% active; also: % is scaled to controls: 0 for no effect and ±100 for the full control effect; nearly all actives have a fitted effect of over 50% in size
An asterisk follows results filed as active; ? = inconclusive; . = not tested or not shown; [ ] = another dose, or the depositor's remark. Calls follow the shape of the dose curve; as a rule, active = well fitted curve in the direction sought with a large enough effect; inconclusive = small, poorly fitted or top-dose-only effect, or another doubt; inactive = no such curve, though single readings can be large; an effect the other way counts as inactive or inconclusive. Potency is read from the fitted curve at half-maximal effect.

SMILES | TDP1 block | HP1b binding inh | G9a inh | Sfp PPTase inh | BAZ2B inh | JMJD2A Tudor inh
O=C(NCc1ccc(Cl)cc1)c1cnc2sc(N3CCOCC3)nn2c1=O | 0% | 0% | -22%[59 µM] | . | 4% | -17%
O=C(COc1ccc(F)cc1Cl)Nc1ccc(S(=O)(=O)Nc2nccs2)cc1 | . | 5% | 32µM* | . | -2% | -24%
O=C(NC(=S)Nn1cnnc1)c1ccc(F)cc1Cl | 9% | ? | 14µM* | 50µM* | ? | -23%
COCCn1ccc2c(OCC(=O)NCCc3ccc(OC)c(OC)c3)cccc2c1=O | 8% | 4% | 3% | . | 8% | -17%
Cc1ccc(CNc2ccc3c(c2)ncn3C(C)C)cc1 | . | 8% | 11µM* | -9% | 35µM* | ?
O=C(NCCN1CCN(C(=O)c2ccc(Br)cc2)CC1)c1ccc(Br)cc1 | 4% | 39% | 1% | 8% | -5% | -21%
O=C(Nc1nccs1)c1ccc(-c2ccc([N+](=O)[O-])cc2)o1 | . | 46% | . | 25µM* | ? | -33%
CN(C)/C=C1\C(=O)NN=C1c1ccccc1 | -5% | 34% | 50µM* | 0% | -27% | -3%
CC(=C(CCOP(=O)(O)O)SC(=O)c1ccccc1)N(C=O)Cc1cnc(C)nc1N | 16% | . | 26%[21.5 µM] | 12% | . | .
CC(=O)Nc1ccc(S(=O)(=O)NNc2ccc([N+](=O)[O-])cc2)cc1 | . | ? | 1.3µM* | 22µM* | 50µM* | 6.3µM*
COc1cc(-c2cc(OC)c(O)c(OC)c2)cc(OC)c1O | . | ? | . | . | . | -30%
Cc1cc(C)cc(OCC(=O)N2N=C(c3cccnc3)CC2(O)C(F)(F)F)c1 (centres undefined) | 3% | 26% | 6% | -6% | -3% | -10%
CC(C)N(Cc1nccn1C)C(=O)CC1C(=O)NCCN1Cc1ccc(F)c(F)c1 (centres undefined) | 4% | 25% | 40µM* | -6% | -26% | -6%
CCc1cccc(NC(=O)CS(=O)Cc2nc(-c3ccc(C)cc3)oc2C)c1 (centres undefined) | 5% | 1% | 45µM* | -10% | -39% | -29%
Brc1ccc(-c2noc3c2-c2nc(C4CCCCC4)sc2CC3)cc1 | . | 4% | . | . | . | -5%
Cc1cccc(Nc2nc(N)nc(CN3CCN(c4ccccc4F)CC3)n2)c1 | . | -17% | . | . | . | 45µM*
Cc1ccc2c(c1)-c1c(c(C(=O)N3CCN(c4cc(C)ccc4C)CC3)nn1C)CS2 | -1% | 28% | -25%[12.7 µM] | . | -22% | -14%
Cc1ccc(CCNS(=O)(=O)c2ccc3c(c2)CCN3C(=O)CCC(=O)O)cc1 | 5% | 66% | 21%[59 µM] | . | 19% | -1%
CC(C)C[C@H]1CNC(=S)N1CC1CCN(CCCC2CCCC2)CC1 | . | 12% | . | . | . | -32%
O=C(COC(=O)C1CC2C=CC1C2)Nc1cccc(S(=O)(=O)N2CCOCC2)c1 (centres undefined) | . | 62% | . | 9% | 1% | -7%
COc1ccc(OC)c(Nc2nc(-c3sc(NC(=O)CC(C)C)nc3C)cs2)c1 | 11% | ? | 8.9µM* | 5% | ? | 45µM*
COc1ccccc1CCNC(=O)C(=O)NCC1OCCN1S(=O)(=O)c1cc(F)ccc1F (centres undefined) | . | 13% | 21% | 11% | 5% | -17%
O=C(CSc1ncnc2nc[nH]c12)c1ccc(Cl)cc1 | . | -36% | . | 50µM* | ? | 18µM*
Cc1ccc(S(=O)(=O)NC(=O)c2ccc(-c3ccc(C)c4ccccc34)o2)cc1 | -3% | -2% | 50µM* | -3% | ? | 45µM*
CCOc1ccc(Cl)cc1/C=C1/C(=O)ON=C1C | . | 14% | ? | 50µM* | ? | -6%
SMILES | TDP1 block | HP1b binding inh | G9a inh | Sfp PPTase inh | BAZ2B inh | JMJD2A Tudor inh
CCCCCC(=O)Nc1cc(S(=O)(=O)N2CCCCC2)ccc1N1CCCCC1 | . | 4% | . | . | . | -2%
Cc1ccc(C)c(NC(=O)Cn2cc(S(=O)(=O)NC(C)C)c(S(=O)(=O)NC(C)C)c2)c1 | -3% | 34% | -6%[59 µM] | . | 9%[57.1 µM] | -1%
CN(C)CC(C)(C)CNC(=O)C1CCN(Cc2ccccc2O)CC1 | -7% | ? | 10µM* | -19% | 56µM* | 6.3µM*
Cc1cccc(-c2nn(-c3ccccc3)cc2CNCCO)c1 | 2% | ? | . | . | . | 10µM*
COc1ccc(C(=O)/C=C/c2ccccc2)c(O)c1 | 6% | ? | ? | 20µM* | 45µM* | ?
O=C(CSc1nnc2c3ccccc3c3ccccc3c2n1)Nc1ccccc1F | -4% | -11% | . | -63% | 56µM* | -22%
COc1ccc(NC(C)=O)cc1NC(C)C(=O)Nc1ccc(S(=O)(=O)N2CCCCC2)cc1 (centres undefined) | 6% | -21% | ? | . | ? | ?
CCOc1ccc(CNC(=O)c2ccc3c(c2)nc2n3CCOC2)cc1OC | 3% | 13%[57 µM] | -11%[59 µM] | . | 2% | -9%
COc1ccc(C(=O)NCC(c2cccnc2)N2CCc3ccccc32)cc1 (centres undefined) | -5% | 22% | ? | . | -2% | -22%
C#CCn1c(=NC(=O)c2cccs2)sc2cccc(OC)c21 | -6% | 16% | -10% | 79µM* | -4% | -28%
Nc1ccccc1SSc1ccccc1N | -9% | ? | 1.6µM* | 3.5µM* | 45µM* | 32µM*
CC[n+]1c(/C=C/Nc2ccccc2)oc2ccccc21 | 8% | 65% | 50µM* | -4% | -30% | -6%
CCN1C(=NCc2cc(OC)c(OC)c(OC)c2)N[C@@H](c2ccccc2)[C@H](C(=O)OC)[C@H]1C | . | . | ? | 0% | -3% | .
O=[N+]([O-])c1ccccc1Nc1c2ccccc2nc2ccccc12 | 1% | 13% | 9% | 22% | -25% | -23%
CC1(C)CC2CC(C)(CN2Cc2c(O)ccc3ccccc23)C1 (centres undefined) | 8% | 16% | 10µM* | -1% | -9% | -27%
CCN1C(=O)/C(=C\C=C2/C=CC=CN2CC)SC1=S | 3% | 40µM* | 10µM* | ? | 22µM* | ?
Cc1nnc(SCC(=O)Nc2nccs2)o1 | 7% | 59% | 33% | -20% | -2% | -2%
COC(=O)C1=C(C(=O)OC)C(c2cc(Br)ccc2O)c2sc(=O)[nH]c2S1 (centres undefined) | -1% | -4%[57 µM] | 3.2µM* | 20µM* | ? | -27%
COc1ccccc1N(C(=O)c1ccco1)C(C(=O)NC1CCCCC1)c1cc(OC)c(OC)c(OC)c1 (centres undefined) | . | -14% | 21% | 3% | -4% | -15%
Cc1cc(C)c(C)c(S(=O)(=O)N2CCN(S(=O)(=O)c3ccc4c(c3)OCCO4)CC2)c1C | . | . | . | . | . | -32%
COc1c2c(c3c(c1OC)c(=O)c1ccccc1n3C)OCO2 | . | 67% | . | . | . | 10%
